# Source: paper PMC7862700, “An all-to-all approach to the identification of sequence-specific readers for epigenetic DNA modifications on cytosine”
# Experiments:
# Experiment in all cases: DAPPL (digital affinity profiling via proximity ligation, sequencing); 10 mM Tris-HCl pH 7.5, 50 mM NaCl, 1 mM DTT, 4% glycerol, room temperature, 30 min; GST-TFs on glutathione beads, 16-mer random dsDNA library, 0.1% formaldehyde crosslink after washing; high values mean tight binding
# Settings in all cases: protein: recombinant; tags: N-terminal GST; dsDNA, one strand shown
# FEV = target: T1, FEV (Homo sapiens, UniProt Q99581 1-238)
# T1 sequence: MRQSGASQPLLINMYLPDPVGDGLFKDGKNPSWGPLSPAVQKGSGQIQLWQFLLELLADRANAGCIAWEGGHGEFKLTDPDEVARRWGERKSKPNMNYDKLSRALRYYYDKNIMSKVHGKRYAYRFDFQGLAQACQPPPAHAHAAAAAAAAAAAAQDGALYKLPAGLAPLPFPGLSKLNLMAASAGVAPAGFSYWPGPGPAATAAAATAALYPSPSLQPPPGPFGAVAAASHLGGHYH
# Summary of the method: (§1)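 Binding signal is given per hexamer as its read frequency for a factor divided by its frequency in the tag-only sample. GST-fused human transcription factors were expressed in yeast, captured on glutathione beads, barcoded with DNA and pooled with that sample, then incubated with 200 nmole of a 16-mer random double-stranded DNA library in Tris/NaCl/DTT/glycerol buffer for 30 min at room temperature. The pools were then washed, crosslinked, proximity-ligated, amplified by PCR and sequenced on an Illumina NextSeq500.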
# ETV5 = ETV5 (Homo sapiens, UniProt P41161 1-510)
# Summary of the method: as §1
# SPIC = target: T2, SPIC (Homo sapiens, UniProt Q8N5J4 1-248)
# T2 sequence: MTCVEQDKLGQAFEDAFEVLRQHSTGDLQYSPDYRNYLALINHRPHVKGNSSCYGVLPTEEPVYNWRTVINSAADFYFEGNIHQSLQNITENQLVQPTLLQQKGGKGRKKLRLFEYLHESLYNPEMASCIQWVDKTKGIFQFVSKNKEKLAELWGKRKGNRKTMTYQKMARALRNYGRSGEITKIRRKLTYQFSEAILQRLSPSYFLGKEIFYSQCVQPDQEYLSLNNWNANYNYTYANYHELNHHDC
# Summary of the method: as §1
# ELF4 = ELF4 (Homo sapiens, UniProt Q99607 1-663)
# Summary of the method: as §1
# ELK4 = target: T3, ELK4 (Homo sapiens, UniProt P28324-2 1-405)
# T3 sequence: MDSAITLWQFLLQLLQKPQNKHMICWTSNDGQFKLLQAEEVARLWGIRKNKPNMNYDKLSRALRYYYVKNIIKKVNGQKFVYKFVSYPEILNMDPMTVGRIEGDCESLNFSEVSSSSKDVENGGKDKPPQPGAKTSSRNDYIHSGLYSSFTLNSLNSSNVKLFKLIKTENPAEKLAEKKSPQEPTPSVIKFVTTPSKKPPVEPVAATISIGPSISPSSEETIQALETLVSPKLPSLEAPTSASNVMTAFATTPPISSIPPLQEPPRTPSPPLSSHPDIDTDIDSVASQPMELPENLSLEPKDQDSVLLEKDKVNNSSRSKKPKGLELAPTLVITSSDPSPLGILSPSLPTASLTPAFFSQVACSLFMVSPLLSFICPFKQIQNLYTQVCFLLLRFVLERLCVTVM
# Summary of the method: as §1
# ETV2 = target: T4, ETV2 (Homo sapiens, UniProt O00321 1-342)
# T4 sequence: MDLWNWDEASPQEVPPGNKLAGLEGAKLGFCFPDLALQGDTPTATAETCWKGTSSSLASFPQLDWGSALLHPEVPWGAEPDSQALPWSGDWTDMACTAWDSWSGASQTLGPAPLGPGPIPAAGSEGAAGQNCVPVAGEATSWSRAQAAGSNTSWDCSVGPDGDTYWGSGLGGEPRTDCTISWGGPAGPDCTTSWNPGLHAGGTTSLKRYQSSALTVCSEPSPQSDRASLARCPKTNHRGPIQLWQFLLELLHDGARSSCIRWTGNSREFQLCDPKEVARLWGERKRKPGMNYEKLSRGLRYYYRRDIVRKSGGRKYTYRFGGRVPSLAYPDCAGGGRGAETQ
# Summary of the method: as §1
# ELF3 = target: T5, ELF3 (Homo sapiens, UniProt P78545 1-371)
# T5 sequence: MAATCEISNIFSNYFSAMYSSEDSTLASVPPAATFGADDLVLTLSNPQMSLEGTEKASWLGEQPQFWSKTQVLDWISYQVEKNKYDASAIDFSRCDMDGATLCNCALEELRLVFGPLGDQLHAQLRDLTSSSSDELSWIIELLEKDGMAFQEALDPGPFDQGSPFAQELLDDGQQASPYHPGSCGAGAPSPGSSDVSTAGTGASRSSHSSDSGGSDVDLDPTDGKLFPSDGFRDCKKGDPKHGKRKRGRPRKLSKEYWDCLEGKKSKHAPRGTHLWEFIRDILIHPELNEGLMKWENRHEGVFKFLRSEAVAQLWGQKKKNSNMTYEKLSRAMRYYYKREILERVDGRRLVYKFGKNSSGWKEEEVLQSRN
# Summary of the method: as §1
# ETV1 = ETV1 (Homo sapiens, UniProt P50549 1-477)
# Summary of the method: as §1
# ERF = target: T6, ERF (Homo sapiens, UniProt P50548 1-548)
# T6 sequence: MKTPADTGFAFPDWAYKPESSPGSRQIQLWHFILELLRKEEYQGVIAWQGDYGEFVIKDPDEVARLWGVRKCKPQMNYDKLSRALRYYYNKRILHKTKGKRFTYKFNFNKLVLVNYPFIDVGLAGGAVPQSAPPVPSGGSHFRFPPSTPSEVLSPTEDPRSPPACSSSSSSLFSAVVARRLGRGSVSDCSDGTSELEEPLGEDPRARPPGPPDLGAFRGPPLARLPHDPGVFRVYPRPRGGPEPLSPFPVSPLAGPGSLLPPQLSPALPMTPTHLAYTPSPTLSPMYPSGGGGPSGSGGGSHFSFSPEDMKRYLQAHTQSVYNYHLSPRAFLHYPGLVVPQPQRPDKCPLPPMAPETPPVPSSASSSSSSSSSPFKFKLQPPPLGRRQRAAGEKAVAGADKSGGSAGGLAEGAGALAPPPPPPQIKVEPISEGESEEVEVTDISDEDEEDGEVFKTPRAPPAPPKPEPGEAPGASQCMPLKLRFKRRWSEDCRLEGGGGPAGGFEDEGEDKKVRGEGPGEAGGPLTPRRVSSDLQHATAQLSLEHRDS
# Summary of the method: as §1
# ETV3L = target: T7, ETV3L (Homo sapiens, UniProt Q6ZN32 1-361)
# T7 sequence: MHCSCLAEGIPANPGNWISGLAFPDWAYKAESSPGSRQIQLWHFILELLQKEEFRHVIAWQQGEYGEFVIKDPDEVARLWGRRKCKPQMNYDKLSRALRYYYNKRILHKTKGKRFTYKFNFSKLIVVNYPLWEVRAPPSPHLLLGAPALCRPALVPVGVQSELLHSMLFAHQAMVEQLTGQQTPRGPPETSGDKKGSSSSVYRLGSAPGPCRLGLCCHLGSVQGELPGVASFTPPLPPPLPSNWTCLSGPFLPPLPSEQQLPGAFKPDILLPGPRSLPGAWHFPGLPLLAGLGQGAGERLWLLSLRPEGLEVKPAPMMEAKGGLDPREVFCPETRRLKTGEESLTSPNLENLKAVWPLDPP
# Summary of the method: as §1
# ETS2 = target: T8, ETS2 (Homo sapiens, UniProt P15036 1-469)
# T8 sequence: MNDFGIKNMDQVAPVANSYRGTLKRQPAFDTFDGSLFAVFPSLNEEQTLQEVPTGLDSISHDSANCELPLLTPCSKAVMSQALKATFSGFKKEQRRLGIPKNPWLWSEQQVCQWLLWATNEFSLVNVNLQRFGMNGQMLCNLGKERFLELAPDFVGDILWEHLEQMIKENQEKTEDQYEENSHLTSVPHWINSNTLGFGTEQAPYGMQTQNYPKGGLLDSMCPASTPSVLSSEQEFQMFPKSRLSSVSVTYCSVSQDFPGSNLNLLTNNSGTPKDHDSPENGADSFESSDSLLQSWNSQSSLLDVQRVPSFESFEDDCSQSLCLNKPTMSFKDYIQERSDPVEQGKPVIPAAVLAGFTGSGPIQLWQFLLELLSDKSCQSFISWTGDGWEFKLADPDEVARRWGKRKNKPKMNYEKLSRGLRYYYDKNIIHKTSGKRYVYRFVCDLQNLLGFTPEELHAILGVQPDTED
# Summary of the method: as §1
# SPDEF = target: T9, SPDEF (Homo sapiens, UniProt O95238 1-335)
# T9 sequence: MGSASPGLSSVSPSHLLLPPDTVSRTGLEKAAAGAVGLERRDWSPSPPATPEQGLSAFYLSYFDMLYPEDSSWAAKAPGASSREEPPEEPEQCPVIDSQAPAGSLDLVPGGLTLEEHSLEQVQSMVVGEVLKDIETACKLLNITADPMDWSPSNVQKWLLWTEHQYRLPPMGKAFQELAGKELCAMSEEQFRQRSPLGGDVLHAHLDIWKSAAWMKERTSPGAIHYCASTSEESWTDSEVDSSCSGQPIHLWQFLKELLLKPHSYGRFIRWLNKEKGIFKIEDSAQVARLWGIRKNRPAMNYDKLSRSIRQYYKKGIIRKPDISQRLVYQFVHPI
# Summary of the method: as §1
# ETV7 = target: T10, ETV7 (Homo sapiens, UniProt Q9Y603 1-341)
# T10 sequence: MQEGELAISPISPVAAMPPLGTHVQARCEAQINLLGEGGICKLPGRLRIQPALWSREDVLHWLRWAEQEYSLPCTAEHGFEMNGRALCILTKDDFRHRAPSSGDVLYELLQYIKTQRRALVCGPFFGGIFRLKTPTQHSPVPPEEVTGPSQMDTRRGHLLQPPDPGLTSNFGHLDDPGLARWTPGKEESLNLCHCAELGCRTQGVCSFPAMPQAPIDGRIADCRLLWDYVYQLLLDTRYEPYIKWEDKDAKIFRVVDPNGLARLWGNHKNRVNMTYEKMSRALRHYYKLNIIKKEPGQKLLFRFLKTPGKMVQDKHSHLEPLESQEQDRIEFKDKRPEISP
# Summary of the method: as §1
# ELF5 = target: T11, ELF5 (Homo sapiens, UniProt Q9UKW6-2 1-255)
# T11 sequence: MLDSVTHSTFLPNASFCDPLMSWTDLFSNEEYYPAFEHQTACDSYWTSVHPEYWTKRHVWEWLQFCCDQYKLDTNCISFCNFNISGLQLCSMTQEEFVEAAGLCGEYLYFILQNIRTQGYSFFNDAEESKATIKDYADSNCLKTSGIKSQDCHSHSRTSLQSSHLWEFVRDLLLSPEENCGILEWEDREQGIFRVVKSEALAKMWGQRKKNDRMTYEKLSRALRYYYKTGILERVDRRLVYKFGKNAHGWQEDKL
# Summary of the method: as §1
# ETV3 = target: T12, ETV3 (Homo sapiens, UniProt P41162-2 1-143)
# T12 sequence: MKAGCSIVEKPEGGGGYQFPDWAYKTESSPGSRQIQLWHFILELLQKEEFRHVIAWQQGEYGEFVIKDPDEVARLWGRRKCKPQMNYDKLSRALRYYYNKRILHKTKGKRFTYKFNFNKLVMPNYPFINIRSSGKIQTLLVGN
# Summary of the method: as §1
# ETV6 = ETV6 (Homo sapiens, UniProt P41212 1-452)
# Summary of the method: as §1
# ETV1, sequence (P50549 whole entry): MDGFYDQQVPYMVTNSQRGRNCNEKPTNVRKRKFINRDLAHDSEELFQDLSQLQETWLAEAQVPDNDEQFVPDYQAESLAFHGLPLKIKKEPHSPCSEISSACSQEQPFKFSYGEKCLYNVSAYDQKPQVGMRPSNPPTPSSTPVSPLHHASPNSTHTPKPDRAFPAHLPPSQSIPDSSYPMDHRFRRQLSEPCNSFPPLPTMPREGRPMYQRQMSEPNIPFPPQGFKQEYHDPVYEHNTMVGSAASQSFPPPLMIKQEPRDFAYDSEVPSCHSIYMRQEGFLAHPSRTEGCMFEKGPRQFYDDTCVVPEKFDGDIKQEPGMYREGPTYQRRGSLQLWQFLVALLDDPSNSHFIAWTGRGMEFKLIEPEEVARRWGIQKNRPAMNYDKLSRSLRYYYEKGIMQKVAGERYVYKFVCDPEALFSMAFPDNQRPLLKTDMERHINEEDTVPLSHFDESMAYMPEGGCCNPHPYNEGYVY
# ETV5, sequence (P41161 whole entry): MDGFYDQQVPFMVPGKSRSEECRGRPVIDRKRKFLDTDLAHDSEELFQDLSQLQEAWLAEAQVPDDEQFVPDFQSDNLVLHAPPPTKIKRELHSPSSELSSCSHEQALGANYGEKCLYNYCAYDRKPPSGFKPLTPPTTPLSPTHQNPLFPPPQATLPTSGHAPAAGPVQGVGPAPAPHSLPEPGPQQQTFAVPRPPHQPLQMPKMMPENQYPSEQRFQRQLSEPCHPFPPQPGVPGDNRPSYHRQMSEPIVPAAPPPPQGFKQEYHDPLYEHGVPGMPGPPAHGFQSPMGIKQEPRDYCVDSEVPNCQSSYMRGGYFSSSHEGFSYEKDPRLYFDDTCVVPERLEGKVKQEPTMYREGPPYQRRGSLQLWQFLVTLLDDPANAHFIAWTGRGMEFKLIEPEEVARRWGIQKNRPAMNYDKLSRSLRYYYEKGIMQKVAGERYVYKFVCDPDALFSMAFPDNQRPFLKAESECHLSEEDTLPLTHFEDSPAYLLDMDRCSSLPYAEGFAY
# ELF4, sequence (Q99607 whole entry): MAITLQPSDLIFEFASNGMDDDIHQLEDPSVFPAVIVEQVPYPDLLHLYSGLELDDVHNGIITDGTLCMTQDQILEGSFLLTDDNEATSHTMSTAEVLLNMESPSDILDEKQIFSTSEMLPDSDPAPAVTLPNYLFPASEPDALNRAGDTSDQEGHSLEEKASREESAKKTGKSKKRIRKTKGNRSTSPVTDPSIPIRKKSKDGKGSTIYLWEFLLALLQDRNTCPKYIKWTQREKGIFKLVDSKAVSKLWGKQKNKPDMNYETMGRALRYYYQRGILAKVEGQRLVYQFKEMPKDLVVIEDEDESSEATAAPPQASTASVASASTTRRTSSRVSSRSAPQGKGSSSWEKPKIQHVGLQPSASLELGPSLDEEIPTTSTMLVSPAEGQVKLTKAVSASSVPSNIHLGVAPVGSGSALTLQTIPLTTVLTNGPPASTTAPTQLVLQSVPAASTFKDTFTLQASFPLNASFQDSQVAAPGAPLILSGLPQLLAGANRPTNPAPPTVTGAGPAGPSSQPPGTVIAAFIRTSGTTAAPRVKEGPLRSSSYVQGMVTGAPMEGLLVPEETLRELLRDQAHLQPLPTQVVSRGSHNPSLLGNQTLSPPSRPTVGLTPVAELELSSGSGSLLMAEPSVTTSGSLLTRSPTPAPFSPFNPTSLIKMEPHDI
# ETV6, sequence (P41212 whole entry): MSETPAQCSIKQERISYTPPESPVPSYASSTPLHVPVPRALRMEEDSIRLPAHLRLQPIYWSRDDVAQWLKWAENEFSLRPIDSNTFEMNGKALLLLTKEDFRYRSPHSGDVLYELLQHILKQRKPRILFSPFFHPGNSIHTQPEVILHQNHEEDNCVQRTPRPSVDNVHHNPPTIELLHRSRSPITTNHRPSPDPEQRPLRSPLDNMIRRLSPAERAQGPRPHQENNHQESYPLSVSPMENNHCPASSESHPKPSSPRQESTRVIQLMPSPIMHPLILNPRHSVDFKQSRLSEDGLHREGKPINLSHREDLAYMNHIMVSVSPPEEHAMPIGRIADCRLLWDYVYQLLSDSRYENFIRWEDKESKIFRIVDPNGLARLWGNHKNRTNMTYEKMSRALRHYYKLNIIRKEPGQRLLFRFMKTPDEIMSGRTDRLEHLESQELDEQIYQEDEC
Sequence,binding signal (FEV),binding signal (ETV5),binding signal (SPIC),binding signal (ELF4),binding signal (ELK4),binding signal (ETV2),binding signal (ELF3),binding signal (ETV1),binding signal (ERF),binding signal (ETV3L),binding signal (ETS2),binding signal (SPDEF),binding signal (ETV7),binding signal (ELF5),binding signal (ETV3),binding signal (ETV6)
CCGGTC,"1.62 fold enrichment (6-mer frequency, TF over GST control)","1.22 fold enrichment (6-mer frequency, TF over GST control)","1.01 fold enrichment (6-mer frequency, TF over GST control)","1.08 fold enrichment (6-mer frequency, TF over GST control)","1.18 fold enrichment (6-mer frequency, TF over GST control)","1.08 fold enrichment (6-mer frequency, TF over GST control)","1.14 fold enrichment (6-mer frequency, TF over GST control)","1.17 fold enrichment (6-mer frequency, TF over GST control)","1.1 fold enrichment (6-mer frequency, TF over GST control)","1.13 fold enrichment (6-mer frequency, TF over GST control)","1.2 fold enrichment (6-mer frequency, TF over GST control)","1.38 fold enrichment (6-mer frequency, TF over GST control)","1.22 fold enrichment (6-mer frequency, TF over GST control)","1.13 fold enrichment (6-mer frequency, TF over GST control)","1.2 fold enrichment (6-mer frequency, TF over GST control)","1.15 fold enrichment (6-mer frequency, TF over GST control)"
TGCACA,"1.14 fold enrichment (6-mer frequency, TF over GST control)","1.13 fold enrichment (6-mer frequency, TF over GST control)","1.15 fold enrichment (6-mer frequency, TF over GST control)","1.12 fold enrichment (6-mer frequency, TF over GST control)","1.11 fold enrichment (6-mer frequency, TF over GST control)","1.15 fold enrichment (6-mer frequency, TF over GST control)","1.26 fold enrichment (6-mer frequency, TF over GST control)","1.09 fold enrichment (6-mer frequency, TF over GST control)","1.22 fold enrichment (6-mer frequency, TF over GST control)","1.13 fold enrichment (6-mer frequency, TF over GST control)","1.06 fold enrichment (6-mer frequency, TF over GST control)","1.21 fold enrichment (6-mer frequency, TF over GST control)","1.02 fold enrichment (6-mer frequency, TF over GST control)","1.07 fold enrichment (6-mer frequency, TF over GST control)","1.18 fold enrichment (6-mer frequency, TF over GST control)","1.06 fold enrichment (6-mer frequency, TF over GST control)"
GTACCT,"1.14 fold enrichment (6-mer frequency, TF over GST control)","1.26 fold enrichment (6-mer frequency, TF over GST control)","1.44 fold enrichment (6-mer frequency, TF over GST control)","1.23 fold enrichment (6-mer frequency, TF over GST control)","1.25 fold enrichment (6-mer frequency, TF over GST control)","1.32 fold enrichment (6-mer frequency, TF over GST control)","1.57 fold enrichment (6-mer frequency, TF over GST control)","1.27 fold enrichment (6-mer frequency, TF over GST control)","1.19 fold enrichment (6-mer frequency, TF over GST control)","1.19 fold enrichment (6-mer frequency, TF over GST control)","1.21 fold enrichment (6-mer frequency, TF over GST control)","1.27 fold enrichment (6-mer frequency, TF over GST control)","1.2 fold enrichment (6-mer frequency, TF over GST control)","1.31 fold enrichment (6-mer frequency, TF over GST control)","1.14 fold enrichment (6-mer frequency, TF over GST control)","1.19 fold enrichment (6-mer frequency, TF over GST control)"
